Compound activity: PubChem, several laboratories
A selection: hits, their analogues and other compounds. The true share with any hit is near 1.6%.
PREPL inh: inhibitors of human prolyl oligopeptidase-like enzyme PREPL | recombinant PREPL, fluorescence polarization activity-based probe | Q4J6C6 | AID 2751 | inhibition, % at 5.96 µM | 0.68% of 320,000 active
Fam108B counter: blocks mouse Fam108B hydrolase in RBBP9 counter-screen; AID 1947; inhibition, % at 9.51 µM; recombinant Fam108B, FP-Rh probe fluorescence polarization; 0.33% of 300,000 active;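 active means inhibition above the screen mean inhibition plus 3 SD, computed separately per campaign, cut at about 18% in these data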;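 further: inhibitors lower polarization as less probe binds the enzyme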
PME-1 inh: PME-1 (human) inhibition. Q9Y570. recombinant PME-1, FP-Rh probe fluorescence polarization. 0.53% of 320,000 active. inhibition, % at 5.9 µM;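 active means inhibition above the campaign mean of all compounds plus 3 SD, cut at about 26% in these data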;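 further: competitive labeling of PME-1 active site by serine hydrolase directed probe; inhibitors block probe labeling so polarization falls and inhibition rises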
LYPLA1 inh: blocks human lysophospholipase 1, a PME1 counter-screen | O75608 | recombinant LYPLA1, FP-Rh probe fluorescence polarization | inhibition, % at 5.9 µM | 0.16% of 320,000 active | AID 2174;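 active means inhibition above the mean of all tested compounds plus 3 SD, set per campaign, cut at about 14% in these data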;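 further: inhibitors block serine hydrolase probe labeling of LYPLA1 so polarization falls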
Target sequence (O75608 whole entry, looked up): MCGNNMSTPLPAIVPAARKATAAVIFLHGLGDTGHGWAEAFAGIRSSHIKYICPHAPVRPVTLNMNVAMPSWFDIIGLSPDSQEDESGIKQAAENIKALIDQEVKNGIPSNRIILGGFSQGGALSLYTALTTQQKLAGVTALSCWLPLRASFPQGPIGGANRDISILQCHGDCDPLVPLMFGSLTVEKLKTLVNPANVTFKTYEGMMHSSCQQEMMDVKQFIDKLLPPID
LYPLA2 inh: LYPLA2 (human) inhibition in PME1 counter-screen; recombinant LYPLA2, FP-Rh probe fluorescence polarization; inhibition, % at 5.9 µM; 0.38% of 320,000 active; AID 2177;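 active means inhibition above the screen-wide mean plus 3 SD, limit set per campaign, cut at about 26% in these data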
MEX-5 binding: C. elegans MEX-5 TCR-2 RNA binding activity; Q9XUB2; 0.38% of 300,000 active; activity score (negative = inhibition of binding), % at 10 µM; AID 1832; MEX-5/FITC-TCR2 RNA binding, fluorescence polarization; active compounds read low;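 active means inhibition past about -25% in most replicates, and total fluorescence under double the plate's negative control median, limit read from the data; inconclusive means replicates evenly split on the limit, or fluorescence at least double controls; inactive means too little inhibition in most replicates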
Target sequence (Q9XUB2 whole entry, looked up): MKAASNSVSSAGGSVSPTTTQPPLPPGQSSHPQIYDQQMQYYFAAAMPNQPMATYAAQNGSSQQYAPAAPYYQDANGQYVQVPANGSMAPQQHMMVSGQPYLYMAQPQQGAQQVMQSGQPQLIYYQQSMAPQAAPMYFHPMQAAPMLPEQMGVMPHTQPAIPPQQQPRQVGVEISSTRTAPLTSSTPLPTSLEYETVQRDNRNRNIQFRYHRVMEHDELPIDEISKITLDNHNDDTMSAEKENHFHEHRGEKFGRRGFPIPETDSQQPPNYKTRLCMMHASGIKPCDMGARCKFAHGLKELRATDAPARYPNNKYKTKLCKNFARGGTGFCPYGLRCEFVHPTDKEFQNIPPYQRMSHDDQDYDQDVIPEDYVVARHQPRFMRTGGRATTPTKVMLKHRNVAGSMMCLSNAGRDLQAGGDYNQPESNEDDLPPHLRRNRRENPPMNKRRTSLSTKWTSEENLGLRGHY
PREPL confirm: confirmation of human PREPL enzyme inhibitors; recombinant PREPL, fluorescence polarization activity probe; shares compounds with PREPL inh; AID 2803; inhibition, % at 5.96 µM; 67% of 2,000 active
Each line names hits and unclear results; the compound was inactive in the other large screens (follow-up assays come after a bar, where shown). Unless noted, no stated cut-off is given here; in the data, active means inhibition above about 43%; inactive means the rest.

Cc1cc(C)c(-c2csc(NC(=O)C3=NN(c4ccccc4)C(=O)CC3)n2)c(C)c1	none
Cc1ccc(Nc2nc(N/N=C/c3c[nH]c4ccccc34)nc(N3CCOCC3)n2)cc1	PREPL inh 44 | PREPL confirm 60
CCSc1ncc(/C=N/Nc2ccc(Cl)cc2)n1C	PREPL inh 43 | PREPL confirm inactive
COc1ccc(NCc2nn(CC(=O)c3ccc(Br)cc3)c3[n+]2CCCCC3)cc1	PREPL inh 51 | PREPL confirm 55
Cc1ccc(-n2[nH]c(C)c(C=Nc3ccc4[nH]c(=O)[nH]c4c3)c2=O)cc1C	PREPL inh 57 | PREPL confirm inactive
CC(=O)c1ccc2c3c(cccc13)C(=O)N(c1c(C)nn(C)c1C)C2=O	none (no result: MEX-5 binding)
COc1cc(NC(C)CCCN)c2ncccc2c1 (stereo not drawn)	PREPL inh 57 | PREPL confirm inactive
CCOc1ccc(-n2c(SCc3ccc(C#N)cc3)nnc2-c2cccnc2)cc1	none
COc1cc(C(=O)NCC2CCCO2)ccc1OCc1ccc(Cl)cc1Cl (stereo not drawn)	PREPL inh 44 | PREPL confirm inactive
CC(=O)N1CCN(c2ccc(NCc3ccc(C)s3)cc2)CC1	PREPL inh 54 | PREPL confirm inactive
Nc1[nH]n2c(=O)cc(-c3ccccc3)nc2c1N=Nc1ccc(S(N)(=O)=O)cc1	none
COc1ccc(C(=O)N(CC2CCCO2)C(C(=O)NCCC(C)C)c2ccc(C)cc2)cc1OC (stereo not drawn)	none
NC(=S)Nc1cccc2cccnc12	none
CN(c1ccc(OCC(=O)OCC(=O)NCc2ccco2)cc1)S(=O)(=O)c1ccc2ccccc2c1	none
c1ccc2c(NCCc3c[nH]c4ccccc34)c3ccccc3nc2c1	PREPL inh 50 | PREPL confirm 57
CCOc1cc(N2CCOCC2)c(OCC)cc1NC(=O)COC(=O)CCc1c[nH]c2ccccc12	PREPL inh 76 | PREPL confirm 69
CCc1ccc(-c2csc(NC(=O)C3=NN(c4ccccc4)C(=O)CC3)n2)cc1	PREPL inh 44 | PREPL confirm inactive
CC1Cc2cc(S(=O)(=O)N3CCN(c4ccc(Cl)cc4)CC3)ccc2N1C(=O)C1CC1 (stereo not drawn)	none
Cc1c(NC(=O)c2ccc(CC(C)C)o2)c(=O)n(-c2ccccc2)n1C	none
COc1ccc(C2=COc3ccccc3C(=O)N2)cc1	none
NC(=O)c1nn(Cc2ccccc2)c(=O)c2ccccc12	none
C=CCn1c(SCC(=O)NCC2CCCO2)nc2sc(CC)cc2c1=O (stereo not drawn)	none (no result: Fam108B counter, PME-1 inh, LYPLA1 inh, LYPLA2 inh, MEX-5 binding)
Cc1cc(C)cc(N2CCN(C(=O)N3CCOCC3)CC2)c1	none
C/C(=N/NC(=O)CNC(=O)c1cccnc1)c1cccc([N+](=O)[O-])c1	none
O=C(C1CCCN(S(=O)(=O)c2cccc3nonc23)C1)N1CCN(c2ccccc2Cl)CC1 (stereo not drawn)	PREPL inh 47 | PREPL confirm inactive
O=C(COC(=O)c1ccccc1SCC(=O)N1CCCC1)NCc1ccccc1	none
Oc1ccccc1N1CCN(c2ccc3ccccc3n2)CC1	PREPL inh 54 | PREPL confirm inactive
COc1ccc(S(=O)(=O)n2nc(OC(C)=O)cc2N(C(C)=O)C(C)=O)cc1	none
CC(=O)N1CCN(c2ccc(NCc3ccc(Br)o3)cc2)CC1	PREPL inh 44 (no result: Fam108B counter, MEX-5 binding) | PREPL confirm 45
Oc1ccccc1CNc1cccc2cccnc12	PREPL inh 45 | PREPL confirm inactive
CC(=O)N1CCN(c2ccc(NCc3cccc4ccccc34)cc2)CC1	PREPL inh 78 | PREPL confirm 62
Cc1ccc(N(CC(=O)NCC2CCCO2)C(=O)CCC(=O)Nc2nccs2)cc1 (stereo not drawn)	PREPL inh 43 | PREPL confirm inactive
Cc1cc(C2C(C#N)=C(N)OC3=C2C(=O)CCC3)c(C)s1 (stereo not drawn)	none
CN(C)CCc1cc2c(c3c1ccc1ccccc13)OCO2	PREPL inh 68 | PREPL confirm 59
Cn1cc(C(=O)N/N=C/C2=C(N3CCOCC3)C(=C/c3ccc([N+](=O)[O-])cc3)/CC2)ccc1=O	none
Fc1ccccc1Cc1noc(CN(Cc2ccccn2)CC2CCCO2)n1 (stereo not drawn)	PREPL inh 51 | PREPL confirm inactive
CC(C)N1CCc2c(sc(NC(=O)Cc3ccccc3)c2C(N)=O)C1	none
N#Cc1ccc(CSc2nnc(-c3cccnc3)n2-c2ccccc2)cc1	PREPL inh 46 | PREPL confirm inactive
CCc1ccc(S(=O)(=O)/N=C2\C=C(NS(=O)(=O)c3ccccc3)C(=O)c3ccccc32)cc1	none (no result: PREPL inh, Fam108B counter, PME-1 inh, LYPLA1 inh, LYPLA2 inh)
Cc1ccc(S(=O)(=O)c2nnn3c2nc(N2CCOCC2)c2ccccc23)cc1C	none
CCOC(=O)C1=C(COC(=O)Cc2ccc(OC)c(OC)c2)NC(=O)NC1C (stereo not drawn)	none (no result: Fam108B counter, MEX-5 binding)
COc1ccc(CCN2CCCC(CN(C)Cc3cc(Cl)c(O)c(OC)c3)C2)cc1 (stereo not drawn)	none (no result: PREPL inh, Fam108B counter, PME-1 inh, LYPLA1 inh, LYPLA2 inh)
CC(=O)N1CCN(c2ccc(NCc3cccs3)cc2)CC1	none (no result: MEX-5 binding)
COc1cc(NC(=O)CN2C(=O)NC(C)(c3ccc4ccccc4c3)C2=O)c(C)cc1[N+](=O)[O-] (stereo not drawn)	PREPL inh 58 | PREPL confirm inactive
O=C(Oc1ccc2c3c(c(=O)oc2c1)CCC3)c1ccco1	none
Cc1cc(C(=O)N2CCCC(N3CCN(c4cccc(Cl)c4)CC3)C2)n(C)n1 (stereo not drawn)	none (no result: PREPL inh, Fam108B counter, PME-1 inh, LYPLA1 inh, LYPLA2 inh)
CCOC(=O)c1cnc(-n2nc(C)cc2C)nc1NCCc1ccccc1	PREPL inh 58 | PREPL confirm 54
COc1cc(NCCCCCCCN)c2ncccc2c1	PREPL inh 55 | PREPL confirm inactive
Cc1ccc(C)c(NC(=O)C(OC(=O)c2cnc(C)cn2)c2ccccc2)c1 (stereo not drawn)	none
O=C(NCCCCNC(=O)c1ccc(F)cc1)c1ccc(F)cc1	none
Cc1ccc(COc2coc(CO)cc2=O)cc1	none
O=C1N/C(=C/c2ccc(N3CCOCC3)cc2)C(=O)N1Cc1ccc(F)cc1	PREPL inh 48 | PREPL confirm 75
O=C(CSc1nc(=O)n2ccccc2n1)NCc1ccc2c(c1)OCO2	none
O=C(C1CCN(c2ncnc3c2nc2n3CCCCC2)CC1)N1CCN(c2ccccc2F)CC1	PREPL inh 44 | PREPL confirm inactive
Cc1[nH]c2ccc(C(=O)NCCN3CCCCCC3)cc2c1C	PREPL inh 61 | PREPL confirm inactive
Cc1cc(C)cc(N(CCC#N)C(=O)COC(=O)CCc2c[nH]c3ccccc23)c1	PREPL inh 46 (no result: Fam108B counter, MEX-5 binding) | PREPL confirm inactive
CC(C)OCCCNC(=O)CN1C(=O)/C(=C/c2ccccc2)Sc2ccccc21	none
O=S(=O)(c1ccc(-c2csc(=Nc3ccccc3)n2CCCN2CCOCC2)cc1)N1CCOCC1	PREPL inh 44 | PREPL confirm 52
